# High-throughput results deposited in PubChem by National Center for Advancing Translational Sciences (NCATS).
# An excerpt weighted towards active compounds, which were near 0.88% of everything screened.
# ERG-DNA inh: blocks human ERG Ets domain binding to DNA; P11308; Potency, µM (highest dose often 76.9 µM), for inactives: at the highest dose FP activity, negative = inhibition, hits mostly inhibitors; 370,000 tested, 0.028% active; fluorescence polarization, His-ERG Ets domain / labelled DNA; active = well fitted inhibition curve with a large enough effect in the polarisation, with a control signal flat; inconclusive = small, poorly fitted or top-dose-only effect, or effect the other way, or a change in a side signal; inactive = no such curve, though single readings can be large or run the other way; the % refers to the polarisation;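 also: polarization taken with two DNA probes labelled with fluorescein and Texas red; potency is read from the fitted curve at half-maximal effect; % of control where 0% means no effect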
#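 His-tagged ERG Ets domain (1 uM in the protein solution; 300mM KCl, 50mM Tris-HCl, 1mM EDTA, 1mM DTT, pH 7.5) received compound, then a probe mix of 5 nM fluorescein-DNA and 100nM Texas-615-DNA. Fluorescence polarization was read for both dyes.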
# GCN5L2 inh-1: blocks human GCN5L2 histone acetyltransferase. 390,000 tested, 0.21% active. Potency, µM (top dose mostly 58.9 µM), inactives show at the highest dose activity change, negative = inhibition, actives largely listed as inhibitors. GCN5L2 HAT assay, ThioGlo1 CoA-SH fluorescence. Q92830; also: potency is read from the fitted curve at half-maximal effect; % is scaled to controls: 0 for no effect and ±100 for the full control effect
#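 GCN5L2 (20 nM) in 50mM HEPES pH 7.5, 0.1mM EDTA, 0.01% Tween-20 preincubated 15 min with compounds at room temperature. Reaction started with H3(1-25) 75uM, acetyl-CoA 70uM, ThioGlo1 50uM; CoA-thiol fluorescence (Ex340/Em540) read at 0 and 20 min.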
# BLM inh: inhibitors of human Bloom syndrome helicase BLM. Potency, µM (titrated, usually from 56.1 µM), without a hit: top-dose activity change, negative = inhibition, hits mostly inhibitors. recombinant BLM DNA unwinding, fluorescence dequenching. P54132. 350,000 tested, 0.2% active;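 also: potency is read from the fitted curve at half-maximal effect; plate controls were vehicle for no effect and no enzyme for full effect; nearly all actives have a fitted effect of over 35% in size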
# APE1 inh: blocks human APE1 abasic DNA cleavage | P27695 | recombinant APE1, TAMRA/BHQ-2 abasic DNA cleavage fluorescence | Potency, µM (series often up to 65.8 µM), without a hit: at the highest dose activity change, negative = inhibition, most hits filed as inhibitors | 350,000 tested, 0.35% active | AID 2517;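 also: potency is read from the fitted curve at half-maximal effect; plate controls were vehicle for no effect and reference inhibitor for full effect; nearly all actives have a fitted effect of over 55% in size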
#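 Compound pre-exposure to 0.75 nM APE1, 15 min at ambient temperature. Reaction initiated with 50 nM TAMRA/BHQ-2 THF substrate, read immediately in kinetic mode, 525 nm excitation, 598 nm emission.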
# WRN inhibitor: inhibitors of human WRN helicase. Q14191. WRN helicase unwinding, fluorescent forked duplex, kinetic. Potency, µM (highest dose often 114 µM), without a hit: top-dose activity change, negative = inhibition, hits mostly inhibitors. 360,000 tested, 0.46% active; also: potency is read from the fitted curve at half-maximal effect; % is scaled to controls: 0 for no effect and ±100 for the full control effect; nearly all actives have a fitted effect of over 55% in size
# Target sequence (Q14191 whole entry, looked up): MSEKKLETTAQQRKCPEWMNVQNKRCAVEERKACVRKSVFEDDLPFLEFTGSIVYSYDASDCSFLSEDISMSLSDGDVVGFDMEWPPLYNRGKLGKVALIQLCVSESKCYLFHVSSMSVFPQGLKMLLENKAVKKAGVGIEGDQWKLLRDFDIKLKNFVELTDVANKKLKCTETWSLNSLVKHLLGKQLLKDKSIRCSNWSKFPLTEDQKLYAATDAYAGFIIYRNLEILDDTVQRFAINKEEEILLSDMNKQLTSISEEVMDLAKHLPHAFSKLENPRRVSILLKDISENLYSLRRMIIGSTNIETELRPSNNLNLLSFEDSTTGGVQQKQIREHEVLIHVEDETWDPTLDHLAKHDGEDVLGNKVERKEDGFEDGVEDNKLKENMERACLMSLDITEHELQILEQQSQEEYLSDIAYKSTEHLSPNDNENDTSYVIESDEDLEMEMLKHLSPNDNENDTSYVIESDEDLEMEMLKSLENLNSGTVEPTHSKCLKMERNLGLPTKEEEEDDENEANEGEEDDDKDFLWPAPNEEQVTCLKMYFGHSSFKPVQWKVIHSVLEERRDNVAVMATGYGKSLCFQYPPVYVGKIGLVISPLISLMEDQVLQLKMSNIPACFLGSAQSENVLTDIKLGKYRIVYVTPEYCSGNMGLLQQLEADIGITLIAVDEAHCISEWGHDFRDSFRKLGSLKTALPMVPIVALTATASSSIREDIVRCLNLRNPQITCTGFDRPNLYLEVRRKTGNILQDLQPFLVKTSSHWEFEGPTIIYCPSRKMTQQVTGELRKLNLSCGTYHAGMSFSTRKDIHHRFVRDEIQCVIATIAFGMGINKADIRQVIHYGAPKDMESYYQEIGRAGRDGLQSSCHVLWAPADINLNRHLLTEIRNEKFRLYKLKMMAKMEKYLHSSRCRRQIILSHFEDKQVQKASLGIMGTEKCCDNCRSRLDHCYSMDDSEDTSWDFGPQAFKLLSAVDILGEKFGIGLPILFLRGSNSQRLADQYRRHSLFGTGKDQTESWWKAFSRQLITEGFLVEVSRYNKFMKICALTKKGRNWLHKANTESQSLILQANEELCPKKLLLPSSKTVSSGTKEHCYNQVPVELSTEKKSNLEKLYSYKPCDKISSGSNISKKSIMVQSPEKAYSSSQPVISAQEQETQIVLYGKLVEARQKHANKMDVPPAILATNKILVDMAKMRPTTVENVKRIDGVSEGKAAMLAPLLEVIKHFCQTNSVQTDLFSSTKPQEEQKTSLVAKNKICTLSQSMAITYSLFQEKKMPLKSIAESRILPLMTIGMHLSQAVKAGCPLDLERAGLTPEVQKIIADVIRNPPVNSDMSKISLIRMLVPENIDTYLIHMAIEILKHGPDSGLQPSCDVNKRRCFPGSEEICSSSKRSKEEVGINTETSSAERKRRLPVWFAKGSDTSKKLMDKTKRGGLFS
#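 Kinetic fluorescence helicase assay: unwinding of a quenched forked DNA duplex (100 nM final) with 2 mM ATP final raises red fluorescence (525/598 nm). Compounds sat 15 min at room temperature with 20 nM WRN beforehand.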
# RECQ1 helicase: RECQ1 (human) helicase inhibition; P46063; RECQ1 DNA unwinding, red fluorescence kinetic read; Potency, µM (highest dose often 57.3 µM), inactives show at the highest dose activity, negative = inhibition, hits mostly inhibitors; 240,000 tested, 0.54% active; AID 2549;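 also: potency is read from the fitted curve at half-maximal effect; plate controls were vehicle for no effect and no enzyme for full effect; nearly all actives have a fitted effect of over 30% in size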
#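 RECQ1T1 50 nM; forked duplex (20 bp + 30-nt ss tails) 200 nM, ATP 2 mM final; pH 8.0, 2 mM MgCl2, 2.5 ug/ml poly(dI-dC); 15 min compound preincubation; discontinuous kinetic read over 2 h at RT.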
# GCN5L2 inh-2: confirmation of human GCN5L2 histone acetyltransferase inhibitors | shares compounds with GCN5L2 inh-1 | GCN5L2 HAT, ThioGlo1 CoA fluorescence, 20 min | Potency, µM, usual class: inhibitors | 140 tested, 70% active | AID 588347
# * = called active by the depositor; i = inactive; ? = inconclusive; / = no result given; [ ] = dose if it differs, or a comment. Unless noted, calls follow the shape of the dose curve; as a rule, active = well fitted curve in the direction sought with a large enough effect; inconclusive = small, poorly fitted or top-dose-only effect, or another doubt; inactive = no such curve, though single readings can be large; an effect the other way counts as inactive or inconclusive.
SMILES,ERG-DNA inh,GCN5L2 inh-1,BLM inh,APE1 inh,WRN inhibitor,RECQ1 helicase,GCN5L2 inh-2
O=C(O)c1cccc(N/N=C/C2=C(Cl)c3cc(Cl)ccc3SC2)c1,12.5%,28.2µM*,-19.4%,?,-17.2%,?,14.5*
CC1Cc2ccccc2N1c1nc(C2CC2)nc2c1nnn2Cc1ccccc1 (centres undefined),-2.9%,?,-13.8%,-0.7%,0.2%,-0.7%,/
O=[N+]([O-])C(=C1Nc2ccccc2N1)C(Cl)=C(Cl)Cl,17.4%,35.5µM*,3.0%,18.1%,-5.7%[11.6 µM],i,22.9*
O=C(CSc1nc2ccccc2s1)Nc1cc(C(=O)O)cc(C(=O)O)c1,-6.8%,20µM*,2.5%,-0.8%,0.9%,15.8%,?
COc1cc(/C=C(/C#N)c2nc3ccccc3[nH]2)ccc1OCC(=O)Nc1ccccc1C(C)C,17.0%,?,-6.5%,-1.6%,0.1%,13.3%,?
CSc1ccccc1C(=O)Nc1ncn[nH]1,10.8%,35.5µM*,-5.8%,17.0%,7.5%,/,32.4*
Cn1c(SCC(=O)c2ccc(-c3ccccc3)cc2)nnc1-c1ccco1,0.7%,28.2µM*,-1.5%,-5.8%,-11.0%,-11.1%,?
O=C(/C=C/c1ccco1)Nc1scc(-c2ccccc2)c1C(=O)O,-0.7%,?,1.6%,?,?,?,?
COc1ccc2nc3cc(Cl)ccc3c(Nc3cc(C(C)C)c(O)cc3C)c2c1,13.6%,-6.0%,-2.3%,-2.7%,1.2%[57.1 µM],-1.6%,/
OC1COCOC1C(O)C1OCOCC1O (centres undefined),-23.7%,/,/,/,12.0%,/,/
COC(=O)c1sccc1S(=O)(=O)N(CC(=O)NCc1ccccc1)c1ccc(C)cc1,-2.1%,-7.7%,1.3%,/,/,/,/
CCn1c2ccccc2c2nc3cc(S(=O)(=O)N4CCOCC4)ccc3nc21,-1.4%,?,-4.2%,-0.3%,?,-5.2%,?
CCCNC(=O)c1ccc2c(=O)c(O)c(-c3ccsc3)[nH]c2c1,3.4%,31.6µM*,-14.5%,-4.9%,-20.6%,i,16.2*
CC(=O)c1ccc(-c2nc3ccccc3n2C)o1,2.1%,?,1.7%,11.0%,7.6%,i,18.2*
COc1cc(N=c2ssnc2Cl)cc(OC)c1OC,-4.1%,10µM*,-0.4%,0.1%,56.2µM*,-4.2%,3.63*
CCOC(=O)C1CCN(S(=O)(=O)c2ccc3c4c(cccc24)C(=O)N3CC)CC1,-0.6%,?,/,42.1%,-5.3%,/,?
CCCn1c2ccccc2c2cnn(CC(=O)N(Cc3ccccc3)C(C)C)c(=O)c21,5.3%,-8.9%,-3.4%,/,/,/,/
C=CCn1c(SCC(=O)NCc2ccco2)nc2ccccc2c1=O,1.8%,-5.7%,-6.7%,1.7%,-14.0%,0.1%,/
O=C(OCC(=O)N1CCN(C(=O)c2ccco2)CC1)c1cc(-c2ccc(Cl)c(Cl)c2Cl)nc2ccccc12,-2.6%,-1.9%,-6.5%,17.2%,?,-0.1%,/
COc1cc(NS(=O)(=O)c2ccc(NC(=O)C(C)Oc3ccc(Cl)cc3Cl)cc2)nc(OC)n1 (centres undefined),-1.5%,-3.2%,-3.8%,/,/,/,/
O=C1CSC(=Nc2ccc(Cl)cc2)N1,-1.8%,-14.1%,-1.6%,-0.8%,-2.0%,/,/
O=C(C1=NN(c2ccccc2)C2C(=O)N(c3ccccc3Cl)C(=O)C12)c1ccccc1 (centres undefined),-7.0%,?,-11.2%,6.4%,-3.0%,-1.2%,?
Cc1nnsc1S(=O)c1ccc(Cl)cc1 (centres undefined),-3.1%,2.8%,-0.6%,9.8%,0.1%,/,/
CC1=NOC(=O)/C1=C\c1ccc(-c2ccccc2Br)o1,12.5%,12.6µM*,-20.7%,-6.9%,56.2µM*,-23.6%,11.5*
O=c1c2ccccc2sn1-c1cc(S(=O)(=O)N2CCOCC2)ccc1N1CCOCC1,/,1.58µM*,2.8%,-4.5%,?,-13.7%,4.08*
SMILES,ERG-DNA inh,GCN5L2 inh-1,BLM inh,APE1 inh,WRN inhibitor,RECQ1 helicase,GCN5L2 inh-2
COc1ccc2c(C(=O)NCCCCO)c(-c3ccc(S(C)(=O)=O)cc3)sc2c1,0.1%,?,/,-8.3%,2.3%,/,36.3*
C=C1CC2C3C=C(C)C4=CC(=O)CCC4(C)C3CCC2(C)[C@@]1(OC(C)=O)C(C)=O (some centres undefined),/,-16.2%,-9.6%,/,/,/,/
CC(C)(C)n1ncc2c(=O)n(Cc3ccc(C#N)cc3)cnc21,/,/,/,1.7%,/,/,/
COc1cc(/C=C(/C#N)c2nc3ccccc3[nH]2)ccc1OCC(=O)Nc1ccccc1C,/,25.5%,-6.8%,-3.8%,2.9%,3.5%,/
Cc1c(C(=O)N2CCCC2)oc2c1-c1nn(CC(=O)NC(C)c3ccccc3)cc1CC2 (centres undefined),0.2%,1.9%,-1.4%,/,/,/,/
CNc1ccc(Br)cc(C(=O)/C=C/c2cccc(OC)c2OC)c1=O,7.6%,-8.6%,?,?,11.3%,-27.4%,/
CC(C)c1ccc(S(=O)(=O)/N=C2\C=C(NS(=O)(=O)c3ccccc3)C(=O)c3ccccc32)cc1,39.5%,22.4µM*,-24.7%,-20.4%,?,/,9.13*
Cc1ccc([C@H]2C(C(=O)O)=CC[C@@H](c3ccc(Cl)cc3)N2S(=O)(=O)c2ccc(C)cc2)cc1,-7.4%,14.1µM*,/,44.5%,-0.8%,/,?
C=CCSc1ccccc1C(=O)Nc1ncn[nH]1,9.4%,-3.9%,0.7%,-4.4%,5.5%,/,/
O=c1c2ccccc2sn1-c1cc(S(=O)(=O)N2CCOCC2)ccc1N1CCCC1,-4.8%,8.91µM*,-0.8%,-2.2%,-23.9%,-3.3%,5.76*
Cc1cc(N2C(=O)C(O)=C(C(=O)c3cc4ccccc4o3)C2c2cccc(Br)c2)no1 (centres undefined),-6.9%,?,-14.7%,1.2%,-5.5%,/,?
CC(C)[C@H](NC(=O)OC(C)(C)C)[C@@H](O)CC(=O)OC(C)(C)C,/,/,2.8%[12.4 µM],-4.5%[12.4 µM],/,12.0%[11.5 µM],/
O=C(O)c1cc(-c2ccc(-c3c(-c4ccc5c(c4)OCO5)noc3-c3ccsc3)cc2)nc2ccccc12,-1.3%,20µM*,-8.0%,22.5%,?,/,16.2*
CC1CCCCN1C(=O)Cn1c(=O)n(-c2ccc(Cl)cc2)c(=O)c2c3c(sc21)CCC3 (centres undefined),10.3%,-0.8%,-6.6%,/,/,/,/
O=C(COC(=O)CCC(=O)c1ccc(F)cc1)NCc1ccc(Cl)cc1,-2.2%,-2.4%,/,9.7%,-5.1%,/,/
